In the library only some 3.1% were active in any assay of this set; here they are far more common.
GSIS activator: GLuc luminescence reporter in INS-1E cells, primary screen for activators of glucose-dependent secretion of insulin; activation, % at 16.6 µM; INS-1E GLuc reporter insulin secretion, 2-3 h; AID 743287, 2014; hit rate 0.61% among 370,000;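 active means lowest replicate activation of at least 40%, so every replicate reaches that level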
PAX8 reporter: inhibitors of PAX8-driven TPO luciferase reporter, primary screen, RMG-I cells, single concentration; SteadyGlo, 24 h; inhibition, % at 12.6 µM; hit rate 1.2% among 360,000;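 active means mean replicate inhibition at least 60% with every replicate also reaching 60%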;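 further: luciferase light reporting Pax8 driven TPO promoter activity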
miR-122 sensor: miR-122 Renilla sensor signal increase in Huh7, primary screen, miR-122 inhibitor project, cell-based, single point, plate reader | Huh7 miR-122 Renilla luciferase sensor, 48 h; neutral wells = 0, positive control = 100 | activation (reporter increase), % at 12.5 µM | hit rate 0.3% among 340,000;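 active means mean replicate activation score at least 90 and every replicate individually at or above 90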;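 further: higher luciferase means less miR-122 activity so hits act as miR-122 inhibitors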
Statin myotox sup: suppressors of statin myotoxicity in C2C12 myotubes, primary screen, cell-based, single point, plate reader; hit rate 0.78% among 330,000; C2C12 myotubes + simvastatin, ATP luminescence, 48 h; scaled: DMSO 0, geranylgeraniol control 100; rescue of ATP level, % at 7.49 µM; AID 602340, 2012;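 active means mean ATP rescue above about 67%, or every replicate alone reaching that limit, limit read from the data, passing the limit was not always enough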;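 further: myotubes were challenged with 10 µM simvastatin during compound exposure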
HIV Env fusion: inhibitors of HIV-1 Env-driven cell-cell fusion, primary screen, HeLa-JRFL effector, CEM21 target cells, luciferase. hit rate 1.1% among 360,000. inhibition, % at 12.3 µM. AID 651610, 2012;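 active means mean replicate inhibition score of at least 50 and every replicate individually at or above 50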
EWS-Fli inh: EWS/Fli-driven NR0B1 reporter inhibitors, primary screen, A673 cells, NR0B1 luciferase, luminescence, MLPCN library; inhibition, % at 12.6 µM; viability-normalised; AID 651661, 2012; hit rate 0.67% among 350,000;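 active means mean inhibition of at least 50% after viability correction, with every replicate also passing that limit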;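 further: firefly luciferase signal divided by Alamar Blue viability fluorescence both relative to DMSO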
Hits are given with their value; 0 = inactive; ? = inconclusive; - = no result shown; [ ] = remark or other dose.

SMILES	GSIS activator	PAX8 reporter	miR-122 sensor	Statin myotox sup	HIV Env fusion	EWS-Fli inh
CC(=O)N1CCCc2cc(S(=O)(=O)Nc3ccc4c(c3)OCO4)ccc21	-	-	268.0	0	0	-
CC(=O)Nc1nonc1-n1nnc(C(=O)NCc2ccccc2)c1C	-	0	266	0	0	-
COc1ccc(OC)c(Nc2c3c(nc4ccccc24)CCC3)c1	0	0	0	0	0	57
O=S(=O)(N1CCOCC1)n1c(Cc2ccccc2)nc2ccccc21	49.4	-	0	0	-	-
O=c1[nH]c(=S)c2[nH]c(=S)n(-c3ccccc3)c2[nH]1	-	0	0	99	-	0
CCOC(=O)c1[nH]c2ccc(OC)cc2c1NC(=O)c1ccc2c(c1)OCO2	-	0	0	0	0	-
COCc1cn(CC[C@@H]2CC[C@H](NC(=O)Cc3cccnc3)[C@H](CO)O2)nn1	0	0	-	0	0	0
CCN(CC)c1c(-c2ccccc2)c2cc(C)ccc2[nH]c1=O	0	0	0	0	68	0
Cc1ccc(S(=O)(=O)N(C)C[C@H]2Oc3ccc(NS(=O)(=O)c4ccccc4)cc3C(=O)N([C@H](C)CO)C[C@@H]2C)cc1	0	-	0	-	0	0
CCCc1cc(=O)n2[nH]cc(-c3ccc(Cl)cc3)c2n1	0	0	-	0	85	0
COc1ccc(S(=O)(=O)N(CC(=O)N2CCCCCC2)c2ccccc2OC)cc1	0	0	0	99	0	0
C[C@@H]1CCCCO[C@@H](CN(C)Cc2ccc(Cl)c(Cl)c2)[C@@H](C)CN([C@@H](C)CO)C(=O)c2cc(NS(=O)(=O)c3ccc(Cl)cc3)ccc2O1	0	0	-	-	-	0
COc1ccc(O)c(/C=N/NC(=O)c2ccc(CSc3nc(C)cc(C)n3)cc2)c1	-	0	-	-	0	0
Brc1ccccc1CN1CCN(Cc2c[nH]c3ccccc23)CC1	0	63.0	-	-	0	0
COc1ccc2c3c([nH]c2c1)[C@@H](CO)N(C(=O)Nc1cccc(F)c1)CC31CN(S(=O)(=O)c2cccc(C)c2)C1	0	-	-	-	80[16.7 µM]	0
C[C@H]1CCCCO[C@@H](CN(C)C(=O)Nc2ccccc2)[C@@H](C)CN([C@@H](C)CO)C(=O)c2cc(NC(=O)Nc3ccc(C(F)(F)F)cc3)ccc2O1	0	0	-	-	-	0
O=c1[nH]c(N2CCOCC2)nc2c1CCCC2	-	-	0	117	?	-
C[C@@H]1CCCCO[C@H](CN(C)S(=O)(=O)c2ccc(Cl)cc2)[C@@H](C)CN([C@@H](C)CO)C(=O)c2cc(NC(=O)CCC(F)(F)F)ccc2O1	0	93	0	-	0	0
CCC(=O)OCCNc1cc(Sc2nccn2C)c2nonc2c1[N+](=O)[O-]	111	104	-	-	0	-
C=CCN1C(=O)[C@@]2(O[C@@H](CCO)[C@H]([Si](C)(C)c3ccc(OC)cc3)[C@H]2C)c2cc(N3CCC3=O)ccc21	-	0	-	-	0	0
COc1cc(-c2cnc3c(NC=O)cc(-c4ccccc4Cl)cn23)cc(OC)c1OC	0	76	0	0	0	0
CCCNC(=O)N1CC2(C1)CN(C(=O)COC)[C@H](CO)c1[nH]c3cc(OC)ccc3c12	0	61	-	-	-	0
COc1ccc(-c2cccc(-c3nc(C(=O)NCC(F)(F)F)cc4c3[C@H](CCO)N([S@@](=O)C(C)(C)C)C4)c2)cc1	0	0	-	0	0	0
c1ccc(-c2nnc3n2-c2ccccc2SC3)cc1	58	0	-	-	0	0
COc1ccc([Si](C)(C)[C@@H]2[C@@H](CCO)O[C@]3(C(=O)N(Cc4cccc(N5CCOC5=O)c4)c4ccccc43)[C@H]2C)cc1	-	102	-	-	?	0
SMILES	GSIS activator	PAX8 reporter	miR-122 sensor	Statin myotox sup	HIV Env fusion	EWS-Fli inh
C[C@H](CO)N1C[C@H](C)[C@H](CN(C)C(=O)NC2CCCCC2)Oc2cc(C#Cc3cccc(F)c3)ccc2S1(=O)=O	0	83.5	0	0	0	0
C[C@@H]1CN([C@H](C)CO)C(=O)c2cc(NC(=O)Nc3ccccc3)ccc2O[C@@H](C)CCCCO[C@@H]1CN(C)Cc1ccc(Cl)c(Cl)c1	0	86	0	117	0	0
CNC(=O)CC(=O)Nc1ccccc1C(=O)O	0	-	0	104.9	-	-
CN(C)CC(=O)N[C@H]1CC[C@H](CCNC(=O)C2CC2)O[C@H]1CO	0	-	-	-	-	0
C/C(Cl)=C\Cn1c(N2CCCC2)nc2c1c(=O)[nH]c(=O)n2C	49.3	-	0	0	-	-
CCCC(=O)Nc1ccc2c(c1)C(=O)N(C)C[C@@H](OC)[C@@H](C)CN(Cc1cccc(F)c1)[C@H](C)CO2	0	-	0	0	-	0
c1ccc2c(c1)ncn2CCCOc1ccc2c(c1)CCC2	-	-	0	0	0	-
COc1ccc(-n2c(=S)[nH]c3cc(C(=O)Nc4ccc(OC)c(OC)c4)ccc3c2=O)cc1	75.5	-	0	-	-	-
C[C@@H]1CN([C@H](C)CO)C(=O)c2cccc(NS(=O)(=O)c3cn(C)cn3)c2O[C@H]1CN(C)C(=O)Nc1ccc(F)cc1	0	0	0	0	73[16.7 µM]	0
C[C@@H]1CN([C@@H](C)CO)C(=O)Cc2cc(NS(=O)(=O)c3ccc(F)cc3)ccc2O[C@H]1CN(C)Cc1ccc2c(c1)OCO2	0	0	0	0	0	0
CCOc1cccc(CNc2ccc(O)cc2)c1OCc1ccc(Cl)cc1Cl	-	-	0	0	-	-
COc1ccc([Si](C)(C)[C@@H]2[C@@H](CCO)O[C@]3(C(=O)N(c4ccccc4)c4ccccc43)[C@H]2C)cc1	-	93.1	-	-	0	0

High-throughput results: PubChem, Broad Institute
